High-throughput results deposited in PubChem by National Center for Advancing Translational Sciences (NCATS).
Rows were chosen to be rich in hits. Some 2.6% of all compounds tested hit in one or more screens of this group.
PK Bst: pyruvate kinase (B. stearothermophilus) modulation; purified pyruvate kinase, luminescence ATP production; ribose 5-phosphate activator present at AC10; Potency, µM; hit rate 1.2% among 51,000; in the data active = potency below about 11 µM; inconclusive = mostly about 12 µM to 25 µM;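 the screen sought inhibitors and activators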
FLuc inh: blocks Photinus pyralis firefly luciferase activity; purified firefly luciferase, luminescence, 8 min; Potency, µM (highest dose often 57.1 µM), hits mostly inhibitors; hit rate 2.2% among 72,000; AID 411; also: nearly all actives have a fitted effect of over 40% in size
Target sequence (P08659 whole entry, looked up): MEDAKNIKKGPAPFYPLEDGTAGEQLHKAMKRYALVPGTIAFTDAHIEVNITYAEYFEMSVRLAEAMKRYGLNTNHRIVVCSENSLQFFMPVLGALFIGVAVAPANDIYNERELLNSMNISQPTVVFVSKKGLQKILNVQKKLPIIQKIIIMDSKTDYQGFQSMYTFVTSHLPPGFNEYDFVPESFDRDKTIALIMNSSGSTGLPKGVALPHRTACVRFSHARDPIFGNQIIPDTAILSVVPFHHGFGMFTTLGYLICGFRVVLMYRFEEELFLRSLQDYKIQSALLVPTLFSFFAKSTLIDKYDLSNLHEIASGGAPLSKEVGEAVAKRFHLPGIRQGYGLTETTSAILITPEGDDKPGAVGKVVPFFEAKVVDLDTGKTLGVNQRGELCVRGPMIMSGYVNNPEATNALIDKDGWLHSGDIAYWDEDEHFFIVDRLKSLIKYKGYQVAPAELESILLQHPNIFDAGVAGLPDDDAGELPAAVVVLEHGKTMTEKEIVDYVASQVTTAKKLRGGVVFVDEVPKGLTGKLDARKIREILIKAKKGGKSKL
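Luminescence read-out after 8 min at room temperature; enzyme reaction used luciferin plus 10 uM ATP (linear range) in imidazole buffer pH 7.2 with KCl, MgCl2, Tween 20 and BSA. Each sample was run as a titration.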
GFP derepression: epigenetic modulators derepressing GFP locus in mouse cells; AID 597; mouse C127i GFP locus derepression, cytometry, 30 h; hit rate 0.09% among 68,000; Potency, µM (series often up to 46.1 µM)
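Locus derepression in mouse mammary C127i cells whose integrated CMV-GFP reporter is normally silent; GFP expression after 30 h compound treatment was quantified by counting fluorescent cells.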
HBB splicing: alters splicing of the hemoglobin beta chain; HBB splicing reporter cell assay, activation; EGFP reporter with mutant IVS2-654 intron; response scale: normalised to 500 nM splice-correcting PNA; Potency, µM (top dose mostly 46.1 µM), hits mostly activators; hit rate 0.06% among 65,000; AID 925
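Compounds were applied for 2 days to HeLa EGFP-654 cells, 500/well in Optimem with 2% FCS. The reporter's EGFP is disrupted by mis-splicing of beta-globin intron IVS2-654. Readout: summed well GFP fluorescence from 488 nm laser scanning; reference was 500 nM antisense […] 654 PNA.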
Ub-GFP proteasome: ubiquitin-GFP accumulation via proteasome inhibition; AID 526; Ubiquitin-GFP reporter cells, proteasome inhibition, GFP fluorescence; response scale: untreated = 0%, 10 µM MG-132 = 100%; Potency, µM (series often up to 45.9 µM), most hits filed as activators; 67,000 tested, under 10 active; active = well fitted activation curve with a large enough effect, not every such curve was filed as active; inconclusive = small, poorly fitted or top-dose-only effect, or another doubt; inactive = no such curve, though single readings can be large or run the other way
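U2OS cells stably expressing ubiquitin(G76V)-GFP, seeded overnight in 0.5% FBS medium, were exposed to compounds (qHTS, 46 uM to 2.9 nM) for 4 hr at 37 °C. GFP-positive cells were counted by laser cytometry (488 ex/515 em), normalized between basal and 10 uM MG-132.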
Hits are given with their value; ! = not confirmed by another sample; [ ] = dose if it differs, or a comment. Unless noted, calls follow the shape of the dose curve; as a rule, active = well fitted curve in the direction sought with a large enough effect; inconclusive = small, poorly fitted or top-dose-only effect, or another doubt; inactive = no such curve, though single readings can be large; an effect the other way counts as inactive or inconclusive.

Screening Cc1cnc(CNc2ncnc3ccc(-c4ccccc4C#N)cc23)cn1 returned FLuc inh inactive[2.29 µM], GFP derepression inactive[9.22 µM], HBB splicing inactive and Ub-GFP proteasome inactive.
O=C(Cc1ccc(F)cc1)OCC(=O)c1cc2ccccc2o1 was read as PK Bst inactive, FLuc inh inactive, GFP derepression inactive, HBB splicing inactive and Ub-GFP proteasome inactive.
Screening CC(=O)OC[C@@H]1O[C@H](CCO/N=C(\C)CCN2CCCCc3nc(C)c(C)cc32)C=C[C@@H]1OC(C)=O returned FLuc inh inactive[11.4 µM] and HBB splicing inactive[9.22 µM].
Screening CCCCNc1c(CN)cnc2cc(Cl)ccc12 returned FLuc inh inactive[11.4 µM], GFP derepression inactive[9.22 µM], HBB splicing inactive[9.22 µM] and Ub-GFP proteasome inactive[9.17 µM].
For COc1ccc([N+](=O)[O-])c2c1CCN2C(=O)CC[C@H](N)C(=O)O the results were FLuc inh inactive, GFP derepression inactive and Ub-GFP proteasome inactive.
For c1ccc(-c2noc(-c3cccnc3)n2)cc1 the results were FLuc inh 12.6µM, GFP derepression inactive, HBB splicing inactive[0.0738 µM] and Ub-GFP proteasome inactive[9.17 µM].
`CC(C)=NOC[C@@H](C)[C@H](OCc1ccccc1)C(C)C` gave FLuc inh inactive[11.4 µM] and HBB splicing inactive[9.22 µM].
O=NC1=C(c2c(O)[nH]c3ccccc23)CCCC1 was read as FLuc inh inactive, GFP derepression inactive, HBB splicing inactive[9.22 µM] and Ub-GFP proteasome inactive.
Screening CCc1ccc(-c2nc(-c3ccncc3)no2)cc1 returned FLuc inh 5.01µM, GFP derepression inactive, HBB splicing inactive[0.0738 µM] and Ub-GFP proteasome inactive[9.17 µM].
`c1cncc(-c2nnc(-c3ccco3)o2)c1` gave PK Bst inactive, FLuc inh inactive, GFP derepression inactive and Ub-GFP proteasome inactive.
O=C(/C=C\C=C/c1ccc2c(c1)OCO2)N1CCCCC1 was read as FLuc inh inconclusive, GFP derepression inactive, HBB splicing inactive and Ub-GFP proteasome inactive.
For CCOC(=O)c1c(C)[nH]c(C(=O)COC(=O)c2oc3ccc(OC)cc3c2C)c1C the results were PK Bst inactive, FLuc inh inactive, GFP derepression inactive, HBB splicing inactive and Ub-GFP proteasome inactive.
`COc1ccc(-c2nnc(SC(C)C(=O)Nc3ccc4c(c3)OCCO4)o2)cc1` (centres undefined) gave FLuc inh 20µM, GFP derepression inactive, HBB splicing inactive and Ub-GFP proteasome inactive.
Screening Nc1ccc2nc(-c3ccc(Cl)cc3)[nH]c2c1 returned FLuc inh 3.98µM, HBB splicing inactive and Ub-GFP proteasome inactive.
Screening Cc1ccc2nc(SCC(=O)Nc3cc(C)on3)[nH]c2c1 returned PK Bst inactive, FLuc inh inactive, GFP derepression inactive, HBB splicing inactive and Ub-GFP proteasome inactive.
For CCc1ccc2oc(-c3cc(N)cc(C)c3O)nc2c1 the results were PK Bst 3.55, FLuc inh 2.51µM, GFP derepression inactive, HBB splicing inactive and Ub-GFP proteasome inactive.
`N#Cc1c(C(F)(F)F)cc(-c2ccccc2)nc1SCc1nc(N)nc(N2CCOCC2)n1` gave PK Bst inactive, FLuc inh inactive, GFP derepression 10µM, HBB splicing 10µM and Ub-GFP proteasome inactive.
Screening COc1cccc(-c2cc(C(=O)N3CCCc4ccccc43)no2)c1 returned FLuc inh inactive, GFP derepression inactive, HBB splicing inactive and Ub-GFP proteasome inactive.
Screening ON=C1CCCCC1 returned HBB splicing inactive.
CCOC(=O)c1oc2ccc(CNCCO)c(Cl)c2c1C was read as FLuc inh 25µM, GFP derepression inactive and Ub-GFP proteasome inactive.
`CCCC1C(c2ccco2)NC(c2ccco2)CC1(C)O` (centres undefined) gave PK Bst inconclusive, FLuc inh 12.6µM, GFP derepression inactive, HBB splicing inactive and Ub-GFP proteasome inactive.
For CC(C)Oc1ccc(NC(=O)Oc2ccccc2)cc1 the results were FLuc inh 13µM, GFP derepression inactive, HBB splicing inactive[0.0738 µM] and Ub-GFP proteasome inactive[9.17 µM].
For O=Nc1c(-c2c(O)[nH]c3ccccc23)[nH]c2ccccc12 the results were FLuc inh 25µM!, GFP derepression inactive, HBB splicing inactive and Ub-GFP proteasome inactive.
Screening COc1ccc2cc3cc(C(=O)NCCN4CCc5ccccc5C4)oc3nc2c1 returned PK Bst 0.764, FLuc inh inactive, GFP derepression inactive, HBB splicing inactive and Ub-GFP proteasome inactive.
For Nc1ccc2oc(-c3ccccc3Cl)nc2c1 the results were PK Bst 3, FLuc inh 3.16µM and GFP derepression inactive.
Screening CN(C)c1ccc(-c2nc3ccccc3n2C)cc1 returned PK Bst 1.1, FLuc inh 0.63µM, GFP derepression inactive, HBB splicing inactive and Ub-GFP proteasome inactive.
Screening Oc1ccc(CNCc2ccccc2)c2cccnc12 returned FLuc inh inactive[11.4 µM], GFP derepression inconclusive, HBB splicing inactive[9.22 µM] and Ub-GFP proteasome inactive[9.17 µM].
`COc1ccccc1NC(=O)c1ccccc1-c1nc(-c2ccccc2OC)no1` gave FLuc inh 15.8µM, GFP derepression inactive, HBB splicing inactive and Ub-GFP proteasome inactive.
For C=CC1=C[C@@H](O)C2OC2C12OCCCO2 (some centres undefined) the results were FLuc inh inactive[11.4 µM] and HBB splicing inactive[9.22 µM].
c1cc(-c2nc3cc(Cc4ccc5oc(-c6ccncc6)nc5c4)ccc3o2)ccn1 was read as PK Bst inactive, FLuc inh inactive, GFP derepression inactive and Ub-GFP proteasome inactive.
Cn1cccc1C(=O)Nc1nc(-c2ccccn2)cs1 was read as PK Bst inactive, FLuc inh 20µM, GFP derepression inconclusive, HBB splicing inactive and Ub-GFP proteasome inactive.
`COCCn1c(C)cc(C(=O)CSc2nnc3ccccn23)c1C` gave FLuc inh 10µM, GFP derepression inactive, HBB splicing inactive and Ub-GFP proteasome inactive.
`Cc1nnc2n(Cc3ccccc3)c(=O)c3c4c(sc3n12)CCCC4` gave PK Bst inactive, FLuc inh inactive, GFP derepression inactive and Ub-GFP proteasome inactive.
For CCCCCCCC/C=C\CCCCCCCC(=O)N(CCO)CCO the results were HBB splicing inactive.
CCOC(=O)C(/C(N)=N/C(=O)Nc1ccccc1)=C(\C)O was read as FLuc inh 13µM, GFP derepression inactive, HBB splicing inactive and Ub-GFP proteasome inactive.
For CN(Cc1ccccc1)c1ncnc2c1cnn2-c1ccccc1 the results were PK Bst inconclusive, FLuc inh 12.6µM, GFP derepression inactive, HBB splicing inactive and Ub-GFP proteasome inactive.
`c1ccc(-c2nc(-n3ccnc3)nc(-n3ccnc3)n2)cc1` gave PK Bst 0.94, FLuc inh inactive, GFP derepression inactive, HBB splicing inactive and Ub-GFP proteasome inactive.
